Drawing on PubChem BioAssay (NCI), this text covers growth for 40 compounds.

SMILES strings stand for the structures. Several values for one entry are separate records, joined by “and”; a condition that tells them apart may be missing. Equal values may be shown once. The panel holds about 83,000 compounds, 20% with a hit somewhere; the sample as a whole holds those more often.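 Treatment: one concentration, 48 hours, 96-well format. Scoring: percent growth, with anything below 10 considered active.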 Unmarked numbers belong to inactive results. Activity calls are given as the source filed them.

The assay relates to HL-60(TB) leukemia. Briefly: NCI-60 one-dose screen, 48 h (100 = growth as untreated, 0 = no growth, -100 = all killed). As to conditions: 10 µM unless noted.
For the compound `COc1ccc2c(c1)[n+]([O-])c(C#N)c(NC(=O)c1ccco1)[n+]2[O-]`, the growth was 108%.
As to `O=C(NCCCCNC(=O)OCc1ccc2c(Cl)cc(Cl)c(O)c2n1)OCc1ccc2c(Cl)cc(Cl)c(O)c2n1`, the growth was -49.2% (active).
Then `O=c1[nH]c2cc(Cl)c(Cl)cc2o1`, with 120%; and `Cc1nc2nc(C(F)(F)F)[nH]c2nc1C`, with 98.8%.
Then `CN1C(=O)/C(=C/c2ccc(C(=O)Nc3ncc(Cc4ccc(Cl)cc4)s3)cc2)SC1=S`, with 57.6%.
The same measure for `CCCCN1CCN(c2ccc3nc(-c4ccc5nc(-c6cc(OC)c(OC)c(OC)c6)[nH]c5c4)[nH]c3c2)CC1`: 85.7%.
As to `O=C1OC(=O)C2C3CC(c4ccccc43)C12` (stereo not given), the growth is 112%.
For `CCC(C)C1(C2CCCC2)NC(=O)NC1=O` (stereo not given), the growth is 63.4% and 98.2%.
Regarding `Cc1ccc(-c2nc3ccccn3c2/C=C2/C(=O)Nc3cc(Cl)ccc32)cc1`, the growth was 50.3%.
Regarding `COC(=O)[C@]1(C)CCC[C@]2(C)[C@H]3C[C@H]4C(C(C)C)=C[C@]3(CC[C@H]21)[C@@H]1C(=O)N(CCC#N)C(=O)[C@@H]14`, the growth is 44.4%.
Then `COc1ccc2c(c1)C(=O)c1c-2c(OCCN2CCCCC2)nc2ccc(OC)cc12`, with 17.1%.
Regarding `COc1ccc(NC(=O)C(=O)c2c[nH]c3ccc(F)cc23)cc1`, the growth was 79%.
`Cc1cn(-c2cc(C(=O)Nc3cccc(C#Cc4cccc5[nH]nc(N)c45)c3)cc(C(F)(F)F)c2)cn1`: the growth is 25.1%.
On to `O=C(CSc1nc2ccc([N+](=O)[O-])cc2[nH]1)Nc1ccc(F)c(Cl)c1`, for which the growth is 10.7%.
Then `O=C(CCc1ccc(O)cc1)N/N=C/c1cc(Br)ccc1O`, with -6.29% (active); and `C/C(=N\Nc1cc(C)c2ccccc2n1)c1ccccn1`, with -47.1% (active); and `CN(C)CCCn1c(=O)c2ccccc2c2cnc3[nH]ccc3c21`, with 5.9% (active).
For the compound `COc1cccc(-n2cc(-c3nc(Nc4cc(C)[nH]n4)c4ccccc4n3)nn2)c1`, the growth was 48.1%.
With `O=C(/C=C/c1cn(-c2ccccc2)nc1-c1ccc([N+](=O)[O-])cc1)c1ccc(Cl)cc1`, the growth is 69.1%.
Then `CCCCCCN(CCCCCC)C(=N)c1ccnc2ccccc12`, with 43.2%; and `COC(=O)CC[C@@H]1O[C@@H](c2cccc(C(F)(F)F)c2)[C@@H](O)[C@H]1O`, with 105%; and `NS(=O)(=O)c1cnccc1Oc1cccc2cccnc12`, with 89.5%.
The same measure for `CCSc1nc(Cl)c(C#N)c(-c2ccc(F)cc2)n1`: 81.3%.
For `CC(C)CNC(=O)c1ccccc1C(=O)NC1(C(=O)NCC(C)C)CCCC1`, the growth is 92.9% and 97.4%.
On to `O=C(CSC1CCc2ccccc21)N/N=C/c1ccccc1O` (stereo not given), for which the growth is -12% (active).
On to `CCc1ccc(Oc2c(-c3ccc(OCc4ccc(Cl)cc4)cc3O)n[nH]c2C(F)(F)F)cc1`, for which the growth was -6.99% (active).
For `O=C1CCC(N2C(=O)c3cccc(NCCOCCOCCNC(=O)c4cc5c(o4)C(=O)c4ccccc4C5=O)c3C2=O)C(=O)N1` (stereo not given), the growth is -9.95% (active).
Then `CCOc1ccc(S(=O)(=O)c2ccc(C)cc2)c2c1no[n+]2[O-]`, with 85.7%.
Take `O=S(=O)(Nc1ccc(Cl)c(C(F)(F)F)c1)c1ccc(-c2cnc(C3CC3)o2)cc1`: the growth was -38.6% (active).
Then `COc1ccc(/C=C/C(=O)O)cc1OC`, with 103% and 102%; and `Cc1nc2ccccc2c(/C=C/c2ccc(Cl)cc2)c1C(=O)/C=C/c1ccc(F)cc1`, with -7.94% (active).
Then `O=CN1CCCCC1`, with 97%; and `CN(C)CCCOc1ccccc1NC1=C(Cl)C(=O)C(Nc2ccccc2OCCCN(C)C)=C(Cl)C1=O`, with -33.1% (active); and `CCC(=O)N1C/C(=C/c2ccc(Cl)cc2)C(=O)/C(=C/c2ccc(Cl)cc2)C1`, with 4.88% (active).
The same measure for `COc1ccc2[nH]cc(C(c3cc(F)cc(F)c3)c3c[nH]c4ccc(OC)cc34)c2c1`: 131%; for `COc1cc(OC)cc(-c2n[nH]nc2-c2ccc3c(c2)OCO3)c1`: 8.65% (active).
Take `COc1ccccc1C1OC2=Nc3cc(C)c(C)cc3NC2C1=O` (stereo not given): the growth was 102%.
With `C=C[C@@H]1C[C@@H]2Cc3cc(Cl)ccc3N1O2`, the growth was 13.8%.
Then `CCCCOC(=O)c1c(C)[nH]c(/C=C2\N=C(c3ccc[nH]3)C=C2OC)c1C`, with 8.01% (active).
With `Clc1ccc(/C=N\N=c2\scc(-c3ccc(Cl)cc3)n2/N=C/c2ccc(Cl)cc2)cc1`, the growth is 84.5%.
